# Compounds without any hit were thinned out: in the full panel of roughly 83,000, 20% have a hit.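 The test compound was applied at a single concentration to cells in 96-well plates for 48 hours, and percent growth was recorded.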 A number with no mark means an inactive call. Active and inactive are the calls of the source.
# Tested on: HT29 colon
# Assay: NCI-60 one-dose screen, 48 h (100 = growth as untreated, 0 = no growth, -100 = all killed)
# Conditions: 10 µM unless noted
# Protocol: Growth inhibition of the HT29 human tumor cell line is measured as a screen for anti-cancer activity. Cells are grown in 96 well plates and exposed to the test compound for 48 hours. Compounds are tested at a single concentration, which is 10^-5 M for most compounds. The reported endpoint is percent growth (GI% or GIPRCNT), where numbers from 0 - 100% represent growth inhibition, and numbers from -100% - 0 represent cell death. For example, a value of 40 represents 60% growth inhibition. A value of 0 means no net growth occurred over the course of the experiment. A value of -40 indicates 40% of cells at the beginning of the experiment died by the end of the experiment. A value of -100 means all cells are dead at the end of the experiment.
# NCI-60 Human Tumor Cell Lines Screen was performed using the standard one-dose NCI protocol, which is described in more detail at https://dtp.cancer.gov/discovery_development/nci-60/default.htm.
# Compounds with GIPRCNT values below 10 were considered active. Activity score was based on GIPRCNT using the following formula: […]
# Score is 0 for GIPRCNT values of 100 or above, 50 for GIPRCNT values of 0, and 100 for GIPRCNT values of -100.
row,Compound,growth
1,O=[n+]1ccn([O-])c2ccccc21,108%
2,CCCC(=O)CC(=O)c1ccccc1,91.1%
3,CC(=O)Oc1c(Cl)cccc1-c1ccccc1,98.1%
4,Nc1ccc(F)cc1F,106%
5,O=C(O)c1ccc([N+](=O)[O-])cc1S(=O)(=O)O,99%
6,CC(C)(C)NCCC(O)c1cc(C(F)(F)F)nc2c(C(F)(F)F)cccc12 (stereo not given),66.5%
7,COc1cc(C(=O)O)c(O)c(C(C)(C)C)c1,109%
8,CCOC(=O)c1ccc(NC(C)=O)o1,102%
9,Cc1ccc(OC(=O)c2ccccc2)cc1,95.3%
10,COc1cc(N)c2ncccc2c1Cl,91.1%
11,Clc1cccc(Cl)c1C1CSc2ccccc2N=C1c1ccccc1 (stereo not given),26.8%
12,CCNC(=O)Oc1ccc[nH]c1=O,109%
13,Cc1nc(C)c(C(=O)O)cc1C(=O)O,109%
14,O=C(c1cccc(C(=O)c2ccc3c4c(cccc24)C(=O)N(c2ccccc2)C3=O)c1)c1ccc2c3c(cccc13)C(=O)N(c1ccccc1)C2=O,106%
15,Nc1nc(Cl)cc(Cl)n1,86.8%
16,S=C(NCc1ccccc1)N1CCC(CCCC2CCN(C(=S)NCc3ccccc3)CC2)CC1,95.9%
17,CCOS(=O)(=O)c1ccc([N+](=O)[O-])cc1,94%
18,Cc1cc2c(C(C)C)c(O)c(O)c(C=Nc3ccccc3[N+](=O)[O-])c2c(O)c1-c1c(C)cc2c(C(C)C)c(O)c(O)c(C=Nc3ccccc3[N+](=O)[O-])c2c1O,93%
19,O=C(CC(CC(=O)c1ccccc1)c1ccccn1)c1ccccc1,95.5%
20,CC(C)(N)CO[C@H]1C[C@H]2CC[C@@]1(C)C2(C)C,101%

row,Compound,growth
1,CC(=O)c1cccs1,99.8%
2,CC(CC(CCC(=O)O)(c1ccccc1)c1ccccc1)N(C)C (stereo not given),105%
3,Oc1ccc(CCC2CCNc3ccccc32)cc1 (stereo not given),93.7%
4,ClCC(Cl)[C@@H]1CC2C=CC1C2 (stereo not given in full),107%
5,OCC1OC(n2ccc3c2ncn2ncnc32)C(O)C1O (stereo not given),14.2%
6,COc1ccc2c(Cl)cc(NC(=O)Nc3c(C)cccc3C)nc2c1,88%
7,CCC(=O)C1C(=O)c2ccccc2C1=O,100%
8,NCC(O)C(O)C(O)C(O)CO (stereo not given),95.9%
9,CC(=O)OCC1CCC(COC(C)=O)CC1 (stereo not given),68.6%
10,COc1cccc(C(=O)O)c1OC,96.8%
11,CCCCN(C(=O)CC)c1ccccc1,100%
12,O=C(c1ccccc1O)N1CCCC1,93%
13,NC(=S)N/N=C/c1ccc(Cl)cc1,108%
14,Cc1ccc(/C=N/NC(N)=S)s1,110%
15,COc1ccc(Nc2cc(Cl)ccc2C(=O)O)cn1,106%
16,CN(C)Cc1ccccn1,97.4%
17,CC(=O)N=c1ccc2nc3c(cc(N)c4ccccc43)oc-2c1,1.15% (active)
18,Cc1ccc(S(=O)(=O)CCCl)cc1,110%
19,S=c1nc2[nH]c3ccccc3c2n[nH]1,98.6%
20,Cc1ccc(C)c(CCO)c1,109%
